Measured values: PubChem BioAssay (NCATS)
Records with an inconclusive call do not appear. Entries that show only a call come without a potency. Activity calls are given as the source filed them. Unless noted, the call rests on the fitted dose curve; in most records, active means well fitted curve in the direction sought with a large enough effect; inconclusive means small, poorly fitted or top-dose-only effect, or another doubt; inactive means no such curve, though single readings can be large; an effect the other way counts as inactive or inconclusive.

Assays:
[1] = target: Calcium and integrin-binding protein 1 (Homo sapiens) (UniProt Q99828); assay: Primary qHTS for Identification of Calcium Integrin Binding Protein 1 (CIB1) Competitor (AID 1508620);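 further: GST tagged CIB1 binding a fluorescein labelled alphaIIb integrin peptide tracer; top concentration of the series differs between compounds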
How it was run: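 Fluorescence polarization competition: GST-tagged CIB1 (1 uM final) preincubated with compound 15 min at room temperature, then FITC-labelled alphaIIb peptide (100 nM final) added. After 15 min at room temperature, polarization read at Ex 480/Em 540.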

[2] = target: Cytochrome P450 2D6 (Homo sapiens) (UniProt P10635); assay: Cytochrome P450 family 2 subfamily D member 6 (CYP2D6) small molecule antagonists: luciferase biochemical (cell-free) qHTS assay (AID 1645840; active means well fitted curve in the direction sought with a large enough effect in the repeat runs; an effect the other way counts as inactive or inconclusive; further: nearly all actives have a fitted effect of over 55% in size; further: potency means the concentration at half of the fitted maximal effect)
How it was run: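 P450-Glo luminescent screen: recombinant CYP2D6 enzyme–proluciferin substrate mix preincubated with compound 10 min at room temperature, then NADPH regeneration added for 1 h at room temperature. Detection reagent added for 20 min; luciferin light read as relative luminescence units.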

[3] = target: Cytochrome P450 2C9 (Homo sapiens) (UniProt P11712); assay: Cytochrome P450 family 2 subfamily C member 9 (CYP2C9) small molecule antagonists: luciferase biochemical (cell-free) qHTS assay (AID 1645842; active means well fitted curve in the direction sought with a large enough effect in the repeat runs; an effect the other way counts as inactive or inconclusive; further: nearly all actives have a fitted effect of over 55% in size; further: potency means the concentration at half of the fitted maximal effect)
How it was run: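 Luminescence, after 20 min with luciferin detection reagent, reflected CYP2C9 turnover during a 1 h NADPH-driven reaction at 37C. Enzyme-substrate mix contained 0.4% bovine serum albumin and was preincubated with compound 10 min at room temperature.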

[4] = Primary qHTS for inhibitors of nuclear receptor binding SET domain protein 2 (NSD2) in an isogenic RCH-ACV NSD2 p.E1099K mutant (9B) (AID 1645876); further: nearly all actives have a fitted effect of over 70% in size
[5] = Primary qHTS for inhibitors of nuclear receptor binding SET domain protein 2 (NSD2) in an RCH-ACV wild type WT cells (2C) (AID 1645877); further: nearly all actives have a fitted effect of over 70% in size

Cytochrome P450 2C9 (Homo sapiens), sequence (P11712 whole entry, looked up): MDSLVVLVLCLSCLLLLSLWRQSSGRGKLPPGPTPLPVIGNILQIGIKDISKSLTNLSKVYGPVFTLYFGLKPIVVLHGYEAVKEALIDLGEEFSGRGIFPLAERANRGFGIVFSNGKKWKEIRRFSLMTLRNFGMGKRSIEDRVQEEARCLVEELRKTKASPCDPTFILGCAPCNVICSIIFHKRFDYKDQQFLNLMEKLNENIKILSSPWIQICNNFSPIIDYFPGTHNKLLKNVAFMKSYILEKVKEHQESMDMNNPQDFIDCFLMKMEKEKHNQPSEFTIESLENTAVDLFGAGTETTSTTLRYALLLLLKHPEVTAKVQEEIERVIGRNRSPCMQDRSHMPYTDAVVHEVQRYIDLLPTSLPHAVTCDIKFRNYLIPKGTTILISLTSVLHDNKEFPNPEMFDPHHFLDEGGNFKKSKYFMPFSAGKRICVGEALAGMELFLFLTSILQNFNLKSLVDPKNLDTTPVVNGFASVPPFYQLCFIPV
Cytochrome P450 2D6 (Homo sapiens), sequence (P10635 whole entry, looked up): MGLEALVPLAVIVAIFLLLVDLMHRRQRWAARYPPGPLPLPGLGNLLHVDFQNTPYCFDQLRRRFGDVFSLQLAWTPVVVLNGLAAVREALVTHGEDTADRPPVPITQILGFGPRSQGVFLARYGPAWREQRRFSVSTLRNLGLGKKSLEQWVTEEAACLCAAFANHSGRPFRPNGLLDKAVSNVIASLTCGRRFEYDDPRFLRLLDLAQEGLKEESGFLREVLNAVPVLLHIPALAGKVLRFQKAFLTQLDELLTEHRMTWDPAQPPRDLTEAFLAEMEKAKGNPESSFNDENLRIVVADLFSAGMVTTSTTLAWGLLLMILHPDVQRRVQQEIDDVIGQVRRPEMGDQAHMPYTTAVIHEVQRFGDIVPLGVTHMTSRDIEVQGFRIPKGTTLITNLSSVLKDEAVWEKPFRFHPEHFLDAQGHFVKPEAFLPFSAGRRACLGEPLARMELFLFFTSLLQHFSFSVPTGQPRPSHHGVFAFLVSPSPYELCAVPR
Calcium and integrin-binding protein 1 (Homo sapiens), sequence (Q99828 whole entry, looked up): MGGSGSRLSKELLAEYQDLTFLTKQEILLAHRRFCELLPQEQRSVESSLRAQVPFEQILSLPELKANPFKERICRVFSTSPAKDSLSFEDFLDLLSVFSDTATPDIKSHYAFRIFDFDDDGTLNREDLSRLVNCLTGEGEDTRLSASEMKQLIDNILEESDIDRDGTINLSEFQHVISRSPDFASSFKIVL

## C=C1C(=O)O[C@@H]2C[C@]3(C)[C@@H](CCC(C)=O)[C@@H]3C[C@H]12
[1]
  Potency: inactive

## C[C@@H](NC(=O)c1cc(C(=O)N[C@@H](Cc2ccccc2)[C@H](O)CNC2CC2)cc(N(C)S(C)(=O)=O)c1)c1ccccc1
[1]
  Potency: inactive
[2]
  Potency: 4.77 µM (active)
[3]
  Potency: 4.25 µM (active)
[4]
  Potency: inactive

## Cc1ccc(COC(=O)N2CC[C@@H](CNc3ncccn3)[C@@H](F)C2)cc1
[1]
  Potency: inactive
[2]
  Potency: 16.9 µM (active)
[3]
  Potency: 13.5 µM (active)

## CC(C)[C@@](O)(c1ccc2cc(OC(F)F)c(OC(F)F)cc2c1)c1cn[nH]n1
[1]
  Potency: inactive
[2]
  Potency: 1.69 µM (active)

## CC(O)C(=O)/C=C/C=C/C(=O)OC1C=C2COC(=O)C2(O)C2(C)CCCC(C)(C)C12 (stereo not given)
[1]
  Potency: inactive

## CC(=O)O[C@@H]1C=C2[C@H](CC[C@@]3(C)[C@@]2(O)CC[C@H]2Cc4c([nH]c5ccccc45)[C@@]23C)O[C@@H]1C(C)(C)O
[1]
  Potency: inactive

## CC(=O)OC/C(=C/C(=O)O)CC[C@@H]1C(CO)=CC[C@@H]2C(C)(C)CCC[C@@]12C
[1]
  Potency: inactive

## Cc1nnc(-c2ccc3occ(-c4ccc(S(C)=O)cc4)c3c2)o1 (stereo not given)
[1]
  Potency: inactive
[2]
  Potency: inactive
[3]
  Potency: 19 µM (active)

## CC(=O)NCC1CN(c2ccc(-c3ccc(CNCc4cn[nH]n4)cc3)c(F)c2)C(=O)O1 (stereo not given)
[1]
  Potency: inactive
[2]
  Potency: inactive
[3]
  Potency: 15.1 µM (active)

## N[C@@H](CCNCc1ccc(Cl)cc1)C(=O)N1CCCCC1
[1]
  Potency: inactive
[2]
  Potency: 10.7 µM (active)
[3]
  Potency: inactive
[4]
  Potency: inactive

## CCOC(=O)c1ccc(NC2CCCCC2)c(N)c1
[1]
  Potency: inactive
[2]
  Potency: 9.52 µM (active)
[3]
  Potency: 5.35 µM (active)

## COC(=O)c1[nH]c(=O)c2ccccc2c1-c1ccc[nH]1
[1]
  Potency: inactive

## Oc1ccccc1-c1cc(-c2ccccc2F)[nH]n1
[1]
  Potency: inactive
[2]
  Potency: inactive
[3]
  Potency: 13.5 µM (active)

## CCOc1ccc(-c2nn3ncccc3c2-c2ccc(S(C)(=O)=O)cc2)cc1
[1]
  Potency: inactive
[2]
  Potency: 1.07 µM (active)
[3]
  Potency: 4.77 µM (active)

## COc1c(C)c(OCC=C(C)C)cc2c1CNC2=O
[1]
  Potency: inactive

## COc1cccc(Cn2ncc3c4sc(S(C)=O)cc4n(C)c3c2=O)c1 (stereo not given)
[1]
  Potency: inactive
[2]
  Potency: 10.7 µM (active)
[3]
  Potency: 12 µM (active)

## C/C=C(\C)C(=O)O[C@H]1C=CC(=O)O[C@H]1/C=C/[C@H](O)[C@@H](C)O
[1]
  Potency: inactive

## COc1ccc(-c2ccn(CC[C@](C)(C(=O)NO)S(C)(=O)=O)c(=O)c2)c(F)c1
[1]
  Potency: inactive
[2]
  Potency: inactive
[3]
  Potency: inactive

## COc1cnc(-c2ccc(Cn3c(CC(C)(C)C(=O)O)c(SC(C)(C)C)c4cc(OC[C@@H]5Cc6ccccc6N5C(C)=O)ccc43)cc2)nc1
[1]
  Potency: inactive
[2]
  Potency: inactive
[3]
  Potency: 12 µM (active)

## CCCSc1nc(NC2CC2c2ccc(F)c(F)c2)c2nnn(C3CC(OCCO)C(O)C3O)c2n1 (stereo not given)
[1]
  Potency: inactive
[2]
  Potency: 21.3 µM (active)

## CC1CCCCCCCc2cc(O)cc(O)c2C(=O)O1 (stereo not given)
[1]
  Potency: inactive

## N[C@@H](CC(=O)Nc1ccc(Oc2cc(F)c(F)cc2Br)cc1)C(=O)O
[1]
  Potency: inactive
[2]
  Potency: inactive

## CC(=O)OC(C)(C)/C=C/C(=O)[C@](C)(O)C1[C@H](O)C[C@@]2(C)[C@@H]3CC=C4[C@@H](C[C@H](O[C@@H]5O[C@H](CO)[C@@H](O)[C@H](O)[C@H]5O)C(=O)C4(C)C)[C@]3(C)C(=O)C[C@]12C (stereo not given in full)
[1]
  Potency: inactive

## C=C1Cc2c(Cl)cc3[nH]c4c5c3c2[C@@]2(O)[C@@H]1C[C@@H]2C(C)(C)O[C@H]5C1CC[C@@]2(O)[C@@]35O[C@@H]3[C@H]3OC(C)(C)[C@H]3O[C@H]5CC[C@]2(C)[C@@]41C (stereo not given in full)
[1]
  Potency: inactive

## c1ccc2c(Nc3nnc(-c4ccncc4)s3)cccc2c1
[1]
  Potency: inactive
[2]
  Potency: inactive
[3]
  Potency: 6.01 µM (active)
[4]
  Potency: inactive
[5]
  Potency: inactive

## CCOc1nc2c(N)ncnc2n1CC
[1]
  Potency: inactive
[2]
  Potency: inactive
[3]
  Potency: inactive
[4]
  Potency: inactive
[5]
  Potency: inactive

## COc1ccc(C(=O)NCc2cc(C(C)C)no2)cc1OC1CCN(C)CC1
[1]
  Potency: inactive
[2]
  Potency: inactive
[3]
  Potency: inactive
[4]
  Potency: inactive
[5]
  Potency: inactive

## Nc1nc(COC(=O)c2ccc([N+](=O)[O-])cc2)nc(Nc2ccccc2)n1
[1]
  Potency: inactive
[2]
  Potency: inactive
[3]
  Potency: 21.3 µM (active)
[4]
  Potency: inactive
[5]
  Potency: inactive

## COC(=O)C(CC1CCCC1)c1ccc(S(C)(=O)=O)cc1 (stereo not given)
[1]
  Potency: inactive
[2]
  Potency: 12 µM (active)
[3]
  Potency: 4.77 µM (active)
[4]
  Potency: inactive
[5]
  Potency: inactive

## CC[C@@H](C)[C@H](N)C(=O)N1Cc2ccccc2C1
[1]
  Potency: inactive
[2]
  Potency: 13.5 µM (active)
[3]
  Potency: inactive
[4]
  Potency: inactive

## CCCC(=O)Nc1cccc(NC(=O)c2ccccc2Br)c1
[1]
  Potency: inactive
[2]
  Potency: inactive
[3]
  Potency: inactive
[4]
  Potency: inactive
[5]
  Potency: inactive
